Screening results as filed in PubChem BioAssay.
In the library only some 9.4% were active in any assay of this set; here they are far more common.
AMA1 RON2 block – disrupts binding of P. falciparum AMA1 to RON2 | AlphaScreen AMA1-biotinylated RON2 peptide binding | hit rate 0.2% among 360,000 | Potency, µM (highest dose often 58.2 µM), without a hit: at the top dose activity change, negative = inhibition, most hits filed as inhibitors;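 note: 0% = vehicle wells and -100% = peptide control; nearly all actives have a fitted effect of over 45% in size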
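AMA1 (3D7) with his tag at 25 nM final met compounds first, then biotinylated RON2 peptide at 25 nM; detection used donor plus acceptor beads, 10 µg/mL apiece, read by AlphaScreen after 30 min at room temperature.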
SARS PLpro yeast – blocks SARS-CoV papain-like protease in a yeast assay | S. cerevisiae expressing SARS-CoV PLpro, growth rescue | Potency, µM (series often up to 32.9 µM), for the others: top-dose activity, positive = growth rescue, most hits filed as activators | hit rate 0.19% among 330,000; calls by dose curve; note: 0% is about no effect; nearly all actives have a fitted effect of over 55% in size
Pf growth 96h – P. falciparum growth inhibition at 96 hour, primary screen for plastid delayed-death inhibitors; hit rate 6.9% among 320,000; AID 504834; P. falciparum luciferase reporter growth, 96 h; Potency, µM (top dose mostly 28.7 µM), for the others: at the highest dose activity change, negative = inhibition, most hits filed as inhibitors; note: % is set by controls: 0 for no effect and ±100 for the full control effect
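96 h incubation, 37 C, 5% CO2, of luciferase-reporter P. falciparum-infected RBCs (2% hematocrit, 0.05% parasitemia final) with test compounds; endpoint luminescence.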
Pf growth 48h – inhibits P. falciparum growth in the first generation, 48 h; P. falciparum luciferase growth in erythrocytes, 48 h; Potency, µM (doses to about 28.7 µM), for inactives: at the top dose activity change, negative = inhibition, most hits filed as inhibitors; hit rate 5.9% among 310,000; AID 504832; note: % is set by controls: 0 for no effect and ±100 for the full control effect
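Firefly luciferase activity from engineered P. falciparum reports growth; inhibitors lower the luminescent signal. Cultures contained 2% hematocrit erythrocytes at 0.1% final parasitemia.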
The depositor's hits bear a star; ? = inconclusive; nt = no result shown; [ ] = remark or other dose. Unless noted, calls come from the whole dose curve; as a rule, active = well fitted curve in the direction sought with a large enough effect; inconclusive = small, poorly fitted or top-dose-only effect, or another doubt; inactive = no such curve, though single readings can be large; an effect the other way counts as inactive or inconclusive. Potency is the fitted concentration of half-maximal effect.

SMILES	AMA1 RON2 block	SARS PLpro yeast	Pf growth 96h	Pf growth 48h
CC1N(C)c2cc(NC(=O)c3ccco3)ccc2C1(C)C (configuration not stated)	?	-11%	16%	-71%
Cc1ccc2nc(SCCCCOc3ccccc3)[nH]c2c1	3%	-36%	?	-16%
O=C(c1cc(C2CC2)nn1-c1ccccc1)N1CCN(Cc2ccccc2)CC1	-2%	nt	nt	nt
CC(=O)N1c2c(cc(Br)cc2S(=O)(=O)Nc2c(C)n(C)n(-c3ccccc3)c2=O)CC1C (configuration not stated)	-7%	2%	0%	-5%
Cc1cc(/C=C2/SC(=O)NC2=O)c(C)n1-c1ccc(N2CCOCC2)cc1	-1%	-16%	-7%	-29%
CCCOc1ccc2nc(NC(=O)OC)sc2c1	nt	nt	-16%	-21%
O=C(NCC(=O)N1CCN(Cc2ccccc2)CC1)c1ccccc1Cl	-2%	nt	nt	nt
CCCC(=O)N(Cc1cc2cccc(C)c2[nH]c1=O)c1ccccc1OC	0%	-4%	-13%	12µM*
Cc1ccc2c(c1)N(C(=O)CCC(=O)N1CCCCC1)CCO2	-3%	-5%	25%	2%
COc1ccc(CNC(=O)C2CCN(C(=O)c3csc(Nc4ccc(C)cc4)n3)CC2)cc1	-8%	2%	-19%	8.3µM*
Cn1cccc1C1C(C#N)=C(N)OC2=C1C(=O)CCC2 (configuration not stated)	-1%	0%	-19%	25%
CC(C)CCNC(=O)C1CCN(c2nnc(-n3cccc3)s2)CC1	-3%	3%	-31%	-9%
CCN1CC2=C(OC(N)=C(C#N)C2c2cccs2)/C(=C\c2cccs2)C1 (configuration not stated)	-4%	11%	9.3µM*	nt
CC(C)C(NC(=O)C(CC(=O)O)NC(=O)C(CCCCN)NC(=O)C(N)CCCN=C(N)N)C(=O)NC(Cc1ccc(O)cc1)C(=O)O (configuration not stated)	nt	nt	1.5µM*	-1%
Cc1coc2cc3oc(=O)c(CCC(=O)NCCCN4CCOCC4)c(C)c3cc12	-2%	?	-10%	2%
Cc1ccc2cc(CCl)c(Cl)nc2c1	?	-2%	2%	-17%
O=C(Nc1ccc(S(=O)(=O)Nc2nccs2)cc1)C(F)(F)F	10%	nt	nt	nt
COc1cc(C(=O)OCC(=O)NC2CCS(=O)(=O)C2)c([N+](=O)[O-])cc1OC (configuration not stated)	-9%	0%	9%	23%
CSc1ccccc1NC(=O)c1csc(C)c1	-15%	0%	10µM*	36%
CN(C(=O)c1ccc(NC(=O)Cc2cccc(NC(=O)C3CCCN(C(=O)C4CC4)C3)c2)cc1)C1CCCC1 (configuration not stated)	-4%	5%	?	15µM*
COC(=O)c1cc(OC)c(OC)cc1NC(=S)Nc1cccc(Cl)c1	28%	-5%	13µM*	3%
COc1cccc(CC(NC(C)=O)C(=O)NC2CCN(c3c(Cc4ccccc4)c(C)nc4ncnn34)CC2)c1OC (configuration not stated)	0%	13%	?	5.9µM*
Cc1ccc2oc(C(=O)NCC3CCOCC3)c(C)c2c1	-9%	-2%	10µM*	29%
Cc1ccsc1/C=C1\SC(=S)N(CC2CCCO2)C1=O (configuration not stated)	-21%	0%	1.3µM*	27%
Cc1ccccc1Nc1c(-c2ccncc2)nc2ccc(Cl)cn12	14%	-9%	-3%	?
SMILES	AMA1 RON2 block	SARS PLpro yeast	Pf growth 96h	Pf growth 48h
CN1CCc2cccc3c2C1Cc1ccc(O)c(O)c1-3 (configuration not stated)	?	-19%	10µM*	?
CCCc1n(CC(O)COCc2ccccc2)c2ccccc2[n+]1C (configuration not stated)	-16%	-1%	6%	3.3µM*
CCN(CC)S(=O)(=O)c1cc(-c2nnc(-c3ccc(Br)cc3)o2)ccc1Cl	2%	-2%	3.3µM*	-2%
Cc1cccc(NC(=O)COc2coc(CN3CCN(c4ccccc4)CC3)cc2=O)c1	-12%	3%	?	9.3µM*
COc1ccc(-c2ccc(C(=O)NCc3ccc(F)c(F)c3)c3occc23)c(C)c1	-2%	nt	nt	nt
COC(=O)C1CN(S(=O)(=O)c2ccc(C)cc2)CCN1S(=O)(=O)c1ccc(C)cc1 (configuration not stated)	2%	8%	21%	?
CC(C)(CC(=O)O)CC(=O)Nc1ccc2c(c1)ncn2CCc1ccccc1	-7%	0%	?	-8%
COc1cc(N(C(=O)Cc2cccs2)C(C(=O)NC2CCCCC2)c2cccc(OC)c2OC)ccc1-n1cnnn1 (configuration not stated)	-3%	-9%	-25%	10µM*
CCCCc1c(C)c(C#N)c2nc3ccccc3n2c1Nc1c(C)n(C)n(-c2ccccc2)c1=O	0%	5%	2.1µM*	1.9µM*
CCOc1ccccc1C1CC(c2cccs2)=NN1S(C)(=O)=O (configuration not stated)	2%	0%	-9%[5.75 µM]	-9%
Cc1ccc(Cl)cc1Nc1nc(-c2sc(NC(=O)c3ccco3)nc2C)cs1	21%	-11%	9.3µM*	?
O=C1c2ccccc2C(=O)C1(CO)c1ccccc1	4%	-1%	-11%	160%
O=C(CSc1nnc(-c2cccs2)n1-c1cccc(Cl)c1)c1cccc2c1OCCO2	3%	-2%	4%	nt
CSC[C@H](NC(=O)COc1cc2c(c3oc(=O)c(C)c(C)c13)CCC(C)(C)O2)C(=O)O	11%	1%	-8%	-18%
CCOC(=O)C[C@H]1c2cc(F)ccc2S(=O)(=O)N1C(C)(C)C	17%	nt	nt	nt
Cc1ccc(C2(CC(=O)Nc3nccs3)CCOC(C(C)C)C2)cc1 (configuration not stated)	-1%	-3%	-89%	?
Cc1ccccc1Nc1nc(N)nc(COC(=O)CCNS(=O)(=O)c2ccccc2)n1	27%	1%	?	12µM*
O=[N+]([O-])c1ccc(/C=N/Nc2nc(N3CCCC3)nc(N3CCCC3)n2)o1	55%	3%	10µM*	nt
COc1ccc(C2C(C(=O)Nc3cc(C)on3)c3ccccc3C(=O)N2C)cc1 (configuration not stated)	21%	9%	-8%	?
CCOc1ccc(S(=O)(=O)NCCC(=O)NCCc2ccc(C(C)C)cc2)cc1	10%	-6%	?	-14%
O=C(CSc1nc2ccccc2c(=O)n1-c1ccc(F)c(Cl)c1)Nc1cccc(S(=O)(=O)N2CCOCC2)c1	-9%	3%	4.1µM*	?
COc1ccccc1NC(=O)C(=O)NCC1COc2ccccc2O1 (configuration not stated)	0%	-5%	7%	14%
COc1ccc(NC(C)=O)cc1NC(=O)c1cccc(S(=O)(=O)N2CCN(Cc3ccccc3)CC2)c1	-5%	-1%	3.7µM*	?
C[n+]1cn(CC(O)COCc2ccccc2)c2ccccc21 (configuration not stated)	-1%	-5%	4.7µM*	?
